The supplement of paper PMC7669877
± gives the uncertainty stated by the source.

system: Candidatus Liberibacter solanacearum in potato hairy roots; assay: relative CLso titer (% of untreated control); higher = less inhibition of bacterial titer; conditions: 10 µM; 72 h
Description: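 Primary screen of ~220 Spectrum collection (MicroSource) compounds at 10 µM (0.1% DMSO) on Candidatus Liberibacter solanacearum-infected potato hairy roots in multi-well plates (Gamborg B-5 medium, vacuum infiltrated, 21 °C, dark, 72 h). CLso titer was measured by qPCR of 16S rDNA normalised to potato RPL2 (2^-ddCq), pairwise-standardised against untreated controls, averaged over two biological replicates and expressed as % of untreated.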

SMILES	relative CLso titer
CC1(C)[C@@H](OC(=O)CCC(=O)O)CC[C@]2(C)[C@H]3C(=O)C=C4[C@@H]5C[C@@](C)(C(=O)O)CC[C@]5(C)CC[C@@]4(C)[C@]3(C)CC[C@@H]12	132 ± 30%
CN1CCN(C(c2ccccc2)c2ccccc2)CC1	105 ± 31%
O=C(c1ccc(OCCN2CCCCC2)cc1)c1c(-c2ccc(O)cc2)sc2cc(O)ccc12	93 ± 3.9%
CO/N=C(\C(=O)N[C@@H]1C(=O)N2C(C(=O)O)=C(COC(C)=O)CS[C@H]12)c1csc(N)n1	68.6 ± 14%
COC(=O)Nc1nc2cc(C(=O)c3cccs3)ccc2[nH]1	79.7 ± 6.4%
CCOc1ccc(Cc2cc([C@@H]3O[C@H](CO)[C@@H](O)[C@H](O)[C@H]3O)ccc2Cl)cc1	99 ± 3%
Clc1ccc(CSC(Cn2ccnc2)c2ccc(Cl)cc2Cl)cc1 (centres undefined)	111 ± 31%
O=C(O)CN(CCN(CC(=O)O)CC(=O)O)CC(=O)O	228 ± 120%
Cn1nnnc1SCC1=C(C(=O)O)N2C(=O)[C@@H](NC(=O)[C@H](OC=O)c3ccccc3)[C@H]2SC1	86.7 ± 26%
CCCNC(=O)NS(=O)(=O)c1ccc(Cl)cc1	38.9 ± 4.5%
Nc1ccc(C(=O)Oc2ccccc2)c(O)c1	102 ± 12%
CCN1CCCC(OC(=O)C(c2ccccc2)c2ccccc2)C1 (centres undefined)	188 ± 36%
CC(=O)OCC[N+](C)(C)C	96.2 ± 31%
C[C@@H]1C[C@H]2[C@@H]3C[C@H](F)C4=CC(=O)C=C[C@]4(C)[C@@]3(F)[C@@H](O)C[C@]2(C)[C@@]1(OC(=O)c1ccco1)C(=O)SCF	92.9 ± 10%
Clc1ccccc1C(c1ccccc1)(c1ccccc1)n1ccnc1	65.3 ± 14%
Clc1cccc(Cl)c1NC1=NCCN1	55.5 ± 4.1%
COc1ccc(CNc2nc(N3CCC[C@H]3CO)ncc2C(=O)NCc2ncccn2)cc1Cl	110 ± 46%

SMILES	relative CLso titer
N=C(NCCCCCCNC(=N)NC(=N)Nc1ccc(Cl)cc1)NC(=N)Nc1ccc(Cl)cc1	89.5 ± 36%
CCOC(=O)[C@H](CCc1ccccc1)N[C@@H](C)C(=O)N(CC(=O)O)C1Cc2ccccc2C1	90.7 ± 30%
CC(=O)Nc1nnc(S(N)(=O)=O)s1	74.1 ± 19%
C[C@H]1O[C@H](O[C@H]2[C@H](O)[C@@H](O)[C@@H](O[C@H]3[C@H](O)[C@@H](O)C(O)O[C@@H]3CO)O[C@@H]2CO)[C@H](O)[C@@H](O)[C@@H]1N[C@H]1C=C(CO)[C@@H](O)[C@H](O)[C@H]1O (some centres undefined)	135 ± 70%
N[C@@H]1CONC1=O	177 ± 11%
CC1=C(/C=C/C(C)=C/C=C/C(C)=C/C(=O)O)C(C)(C)CCC1	132 ± 9.7%
CCN(CC)CCOc1ccc(C(=C(Cl)c2ccccc2)c2ccccc2)cc1	42.7 ± 2.2%
NCCc1ccc(O)c(O)c1	117 ± 26%
Cc1cn([C@H]2C[C@H](N=[N+]=[N-])[C@@H](CO)O2)c(=O)[nH]c1=O	52.6 ± 7.3%
COc1ccc(NS(=O)(=O)c2ccc(N)cc2)nn1	116.5 ± 0.47%
CCCCOc1ccc(OCCCN2CCOCC2)cc1	106 ± 37%
CCCN(CCC)C(=O)C(CCC(=O)O)NC(=O)c1ccccc1 (centres undefined)	52.8 ± 27%
CC(C)NCC(O)COc1ccc(CC(N)=O)cc1 (centres undefined)	106 ± 58%
C#C[C@]1(OC(C)=O)CC[C@H]2[C@@H]3CCC4=CC(=NO)CC[C@@H]4[C@H]3CC[C@@]21CC (mixture of isomers)	64.9 ± 10%
CC1(C)O[C@@H]2C[C@H]3[C@@H]4C[C@H](F)C5=CC(=O)C=C[C@]5(C)[C@H]4[C@@H](O)C[C@]3(C)[C@]2(C(=O)CO)O1	99.4 ± 17%
CCCC(C(=O)OCCN(CC)CC)(c1ccccc1)c1ccccc1	112 ± 16%
C#C[C@]1(O)CC[C@H]2[C@@H]3CCC4=Cc5oncc5C[C@]4(C)[C@H]3CC[C@@]21C	154 ± 40%
